The text below walks through data of PubChem BioAssay AID1456 (Vanderbilt High Throughput Screening Facility, 2008).

Hit rate of the full screen: of about 190,000 compounds, about 4,100 (2.2%) were called active. Only a selection was taken, and actives are over-represented in it overall. A number with no mark means an inactive call.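 How the source made its calls: active means thallium flux slope and its plate-corrected score both differing from the plate sample mean at a set confidence after two filtering rounds, in either direction; inactive means the rest.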

In the assay the target is Solute carrier family 12 member 5 (Homo sapiens) (UniProt Q9H2X9). In words: KCC2 cotransporter modulators, thallium flux, primary screen, cell-based, HEK293 KCC2, FluoZin-2 fluorescence, MLSMR (AID 1456).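 Further: slope of fluorescence scaled to starting intensity during 10 to 20 s after thallium.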 Particulars: KCC2 cells, thallium flux FluoZin-2 fluorescence; at 10 µM.
Solute carrier family 12 member 5 (Homo sapiens), sequence (Q9H2X9 whole entry, looked up): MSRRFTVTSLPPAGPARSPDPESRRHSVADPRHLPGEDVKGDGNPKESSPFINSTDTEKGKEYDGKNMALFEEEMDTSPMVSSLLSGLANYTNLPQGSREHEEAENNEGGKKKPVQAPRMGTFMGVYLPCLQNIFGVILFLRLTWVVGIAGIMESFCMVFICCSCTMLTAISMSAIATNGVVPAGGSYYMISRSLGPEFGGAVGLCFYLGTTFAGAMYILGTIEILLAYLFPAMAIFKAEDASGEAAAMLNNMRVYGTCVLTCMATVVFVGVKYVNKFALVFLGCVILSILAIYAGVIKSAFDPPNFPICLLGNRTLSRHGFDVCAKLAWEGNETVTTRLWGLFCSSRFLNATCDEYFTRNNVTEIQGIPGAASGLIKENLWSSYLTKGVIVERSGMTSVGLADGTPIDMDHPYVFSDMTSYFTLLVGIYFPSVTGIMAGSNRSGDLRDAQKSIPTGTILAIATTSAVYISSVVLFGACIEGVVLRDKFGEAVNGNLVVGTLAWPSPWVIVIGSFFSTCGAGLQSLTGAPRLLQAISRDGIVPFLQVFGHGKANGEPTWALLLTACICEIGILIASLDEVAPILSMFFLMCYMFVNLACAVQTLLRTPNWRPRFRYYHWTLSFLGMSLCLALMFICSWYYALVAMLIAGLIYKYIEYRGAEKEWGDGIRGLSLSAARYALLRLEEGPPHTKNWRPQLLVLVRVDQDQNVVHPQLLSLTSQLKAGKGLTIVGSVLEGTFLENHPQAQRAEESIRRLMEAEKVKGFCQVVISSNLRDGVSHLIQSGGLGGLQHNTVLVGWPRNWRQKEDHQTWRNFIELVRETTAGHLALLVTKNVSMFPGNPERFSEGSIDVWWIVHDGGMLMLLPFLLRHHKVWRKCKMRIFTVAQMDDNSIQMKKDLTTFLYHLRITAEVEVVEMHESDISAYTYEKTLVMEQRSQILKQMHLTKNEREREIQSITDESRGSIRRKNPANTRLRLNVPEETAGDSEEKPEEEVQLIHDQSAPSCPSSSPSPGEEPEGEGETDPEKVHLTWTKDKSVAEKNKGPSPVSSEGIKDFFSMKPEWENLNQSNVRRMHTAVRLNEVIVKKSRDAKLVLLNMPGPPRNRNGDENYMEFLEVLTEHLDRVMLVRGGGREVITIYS
As for `CC(C)(C)c1cc(C(=O)NN)n(Cc2ccc(Cl)cc2Cl)n1`, the B-score of Tl+ flux slope (higher = more flux/activation; lower = inhibition) is -0.315.

Consider `Cc1ccc(C)c2c1cc(C)c1nnc(SCC(=O)Nc3cccc(C(=O)O)c3)n12`, for which the B-score of Tl+ flux slope (higher = more flux/activation; lower = inhibition) is 4.23.

As for `COc1ccc(Cl)cc1C(=O)NNC(=S)NC(=O)/C=C/c1ccco1`, the B-score of Tl+ flux slope (higher = more flux/activation; lower = inhibition) is 28.5 (active).

For `Cc1cccc(C2C3=C(CCCC3=O)N=C3c4ccccc4C(=O)C32)c1` (stereo not given), the B-score of Tl+ flux slope (higher = more flux/activation; lower = inhibition) is 1.41.

For the compound `CCn1c(CSCc2c(Cl)cccc2Cl)n[nH]c1=S`, the B-score of Tl+ flux slope (higher = more flux/activation; lower = inhibition) was -0.136.

`Cc1cc(Nc2ccc(Cl)cc2)nc(N2CCOCC2)n1`: the B-score of Tl+ flux slope (higher = more flux/activation; lower = inhibition) was -1.05.

For the compound `O=C(Nc1nnc(CCN2CCCCC2)s1)c1cccc(Cl)c1`, the B-score of Tl+ flux slope (higher = more flux/activation; lower = inhibition) is 0.116.

On to `C=CCNC(=S)N/N=C/c1ccc(C)s1`, for which the B-score of Tl+ flux slope (higher = more flux/activation; lower = inhibition) is 14 (active).

Turning to `NC(=S)Nc1c(Cl)cccc1Cl`, the B-score of Tl+ flux slope (higher = more flux/activation; lower = inhibition) is 0.0214.

Regarding `FC(F)(F)Oc1ccc(NC(=S)NCc2ccccc2)cc1`, the B-score of Tl+ flux slope (higher = more flux/activation; lower = inhibition) was 0.0182.

For the compound `Cc1cccc(CSc2nc3c(c(=O)n2C)SCC3)c1`, the B-score of Tl+ flux slope (higher = more flux/activation; lower = inhibition) was -0.478.

In the case of `Cc1ccc(C)c(SCc2nc3sc(C(=O)O)c(C)c3c(=O)[nH]2)c1`, the B-score of Tl+ flux slope (higher = more flux/activation; lower = inhibition) was 0.00809.

On to `CCCCn1c(=S)[nH]c2ccccc2c1=O`, for which the B-score of Tl+ flux slope (higher = more flux/activation; lower = inhibition) was 92.1 (active).

With `COc1ccc(OC)c(-n2c(-c3ccn[nH]3)n[nH]c2=S)c1`, the B-score of Tl+ flux slope (higher = more flux/activation; lower = inhibition) is -0.678.

For the compound `C/C(Cc1ccccc1)=N\NC(=O)CNC(=O)c1ccc2c(c1)OCCO2`, the B-score of Tl+ flux slope (higher = more flux/activation; lower = inhibition) was 0.0985.

As for `COc1ccc(CCN2C(=O)CC(N3CCC(C(N)=O)CC3)C2=O)cc1OC` (stereo not given), the B-score of Tl+ flux slope (higher = more flux/activation; lower = inhibition) is 0.129.

On to `Cc1nc2ccccc2n1CC(=O)N/N=C/c1cccs1`, for which the B-score of Tl+ flux slope (higher = more flux/activation; lower = inhibition) was 0.629.

Turning to `CC(C)Cc1nc(Cl)c(C#N)c2c1CCC2`, the B-score of Tl+ flux slope (higher = more flux/activation; lower = inhibition) was -0.778.

As for `CC(CC(=O)Nc1cc(C(F)(F)F)ccc1Cl)c1ccccc1` (stereo not given), the B-score of Tl+ flux slope (higher = more flux/activation; lower = inhibition) is -1.96.

Take `Cc1ccc(Nc2nnc(SCC(=O)c3cc4ccccc4o3)s2)cc1C`: the B-score of Tl+ flux slope (higher = more flux/activation; lower = inhibition) is -8.65 (active).

In the case of `Cc1ccc(OC(=O)c2c(C)nn(-c3ccccc3)c2C)cc1`, the B-score of Tl+ flux slope (higher = more flux/activation; lower = inhibition) was 0.00646.

Consider `O=C(c1cccc(C(=O)N2CCc3ccccc32)n1)N1CCc2ccccc21`, for which the B-score of Tl+ flux slope (higher = more flux/activation; lower = inhibition) is 0.134.

Take `CCCC(=O)Nc1nnc(-c2ccccc2)o1`: the B-score of Tl+ flux slope (higher = more flux/activation; lower = inhibition) is 1.22.

As to `O=[N+]([O-])c1ccc2c(c1)C(O)n1nc(-c3ccccc3)nc1S2` (stereo not given), the B-score of Tl+ flux slope (higher = more flux/activation; lower = inhibition) was 0.824.

Consider `CCc1ccccc1NC(=O)CSc1nnc(CCNC(=O)OC(C)(C)C)o1`, for which the B-score of Tl+ flux slope (higher = more flux/activation; lower = inhibition) is -1.55.

As to `COc1cccc(NC(=O)C(Sc2nnnn2C)c2ccccc2)c1` (stereo not given), the B-score of Tl+ flux slope (higher = more flux/activation; lower = inhibition) was -0.113.

Consider `N=c1c2c3c(sc2ncn1N)CCCC3`, for which the B-score of Tl+ flux slope (higher = more flux/activation; lower = inhibition) is 1.3.

Regarding `COC(=O)c1ccccc1NC(=S)NC(=O)c1ccccc1F`, the B-score of Tl+ flux slope (higher = more flux/activation; lower = inhibition) is 4.93.

On to `CCOC(=O)N/N=C1\CC(C)S(=O)(=O)c2ccc(Cl)cc21` (stereo not given), for which the B-score of Tl+ flux slope (higher = more flux/activation; lower = inhibition) was -0.00493.

As for `CSc1sc(C(=O)NNC(=O)c2ccc(Cl)cc2)c2c1C=CCC2`, the B-score of Tl+ flux slope (higher = more flux/activation; lower = inhibition) was 12.5 (active).

On to `CC(Oc1ccc2ccccc2c1)C(=O)NNC(=S)NC(=O)c1ccco1` (stereo not given), for which the B-score of Tl+ flux slope (higher = more flux/activation; lower = inhibition) was 25.4 (active).

`CC(C)CN(CC(C)C)CC(O)CN(c1ccccc1)S(=O)(=O)c1ccccc1[N+](=O)[O-]` (stereo not given): the B-score of Tl+ flux slope (higher = more flux/activation; lower = inhibition) was -2.39.

Take `CCCCn1c(=O)c(C(C)=O)c(O)c2ccccc21`: the B-score of Tl+ flux slope (higher = more flux/activation; lower = inhibition) was -0.478.

On to `CC(=O)Nc1nc(C)c(-c2csc(Nc3ccc(S(N)(=O)=O)cc3)n2)s1`, for which the B-score of Tl+ flux slope (higher = more flux/activation; lower = inhibition) was 0.404.

With `COc1ccc(Cl)cc1S(=O)(=O)N1CCC(O)(c2ccc(Cl)cc2)CC1`, the B-score of Tl+ flux slope (higher = more flux/activation; lower = inhibition) was -0.0293.

Take `COc1cccc(Nc2nc(N)c([N+](=O)[O-])c(NCc3ccco3)n2)c1`: the B-score of Tl+ flux slope (higher = more flux/activation; lower = inhibition) is -0.0593.

Regarding `S=c1[nH]nc2c3c4c(sc3ncn12)CCCC4`, the B-score of Tl+ flux slope (higher = more flux/activation; lower = inhibition) is 6.7 (active).

Regarding `CN1CCC(=NNC(=O)CN(c2cccc(Cl)c2)S(C)(=O)=O)CC1`, the B-score of Tl+ flux slope (higher = more flux/activation; lower = inhibition) is 0.643.

Consider `CC1=NNC(=O)C1CCC(=O)N/N=C(\C)c1ccc(Cl)cc1` (stereo not given), for which the B-score of Tl+ flux slope (higher = more flux/activation; lower = inhibition) is -0.012.

Regarding `O=[N+]([O-])c1ccccc1/C=N/n1c(COc2ccccc2)n[nH]c1=S`, the B-score of Tl+ flux slope (higher = more flux/activation; lower = inhibition) was 24.3 (active).

With `c1ccc(C2c3[nH]c4ccccc4c3CCN2Cc2cccn2-c2cccnc2)nc1` (stereo not given), the B-score of Tl+ flux slope (higher = more flux/activation; lower = inhibition) is -1.15.

For `O=C(CNCc1ccco1)Nc1cc(S(=O)(=O)N2CCOCC2)ccc1N1CCCC1`, the B-score of Tl+ flux slope (higher = more flux/activation; lower = inhibition) was -0.873.

Turning to `CCOC(=O)c1c(NC(=S)NC)sc2c1CCCC2`, the B-score of Tl+ flux slope (higher = more flux/activation; lower = inhibition) was 118 (active).

Take `CCc1ccc(NC(=O)N[C@H](C(=O)O)C(C)CC)cc1` (stereo not given in full): the B-score of Tl+ flux slope (higher = more flux/activation; lower = inhibition) was 1.5.

With `Cc1ccc(C(=O)NC(=S)Nc2ccccc2C)cc1`, the B-score of Tl+ flux slope (higher = more flux/activation; lower = inhibition) was 26.9 (active).

As for `O=[N+]([O-])c1cccc2ncccc12`, the B-score of Tl+ flux slope (higher = more flux/activation; lower = inhibition) was -1.11.

Consider `Cc1ccc(NC(=S)NC(=O)c2ccc(-c3ccccc3)cc2)c(C)c1`, for which the B-score of Tl+ flux slope (higher = more flux/activation; lower = inhibition) was 1.26.

As to `Cc1ccc(OCC(=O)N2CCN(C(=O)c3cccnc3)CC2)cc1`, the B-score of Tl+ flux slope (higher = more flux/activation; lower = inhibition) is 2.71 (active).

As for `COCCN1C2=C(COC(C)(C)C2)C(=S)NC1c1ccccc1` (stereo not given), the B-score of Tl+ flux slope (higher = more flux/activation; lower = inhibition) is -0.146.

Consider `Cc1ccc(-c2nc3ccccc3[nH]c2=O)cc1`, for which the B-score of Tl+ flux slope (higher = more flux/activation; lower = inhibition) is 0.871.
